# Data taken from PubChem BioAssay (EPA / NIEHS).
# “And” between values parts separate entries of the source, which are not always exact repeats. Identical values can stand only once. Inconclusive results are not listed. The source made the active and inactive calls. Rule for the calls, unless noted: active = hit-call score of the fitted dose curve at least 0.9, where 1 is the maximum; inactive = score below 0.9.
# Experiments:
# [1] = read-out: Signal transducer and activator of transcription 3 (Homo sapiens) (UniProt P40763); assay: LTEA_HepaRG_STAT3: Life Technologies and Expression Analysis (LTEA) Assay for Signal transducer and activator of transcription (STAT3) using HepaRG (AID 2283529); settings: mRNA level, 48 h; actives raise or lower the signal
# Outline: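 HepaRG, 48 h exposure, 8-pt half-log series (top 100 uM), 0.5% DMSO vehicle, duplicates. Readout: STAT3 transcript by Fluidigm qRT-PCR, housekeeping-normalized; bidirectional fit vs DMSO baseline.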
# [2] = read-out: solute carrier (SLCO1B1), SLCO1B1 (gene 10599); assay: LTEA_HepaRG_SLCO1B1: Life Technologies and Expression Analysis (LTEA) Assay for solute carrier (SLCO1B1) using HepaRG (AID 2283530); settings: mRNA level, 48 h; actives raise or lower the signal
# Outline: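 Gain or loss of SLCO1B1 mRNA is fitted against the 0.5% DMSO vehicle in human HepaRG liver cells treated 48 h at up to 100 uM in half-log steps. Expression comes from qRT-PCR normalized to endogenous controls.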
# [3] = read-out: sulfotransferase 2A1 (SULT2A1), SULT2A1 (gene 6822); assay: LTEA_HepaRG_SULT2A1: Life Technologies and Expression Analysis (LTEA) Assay for sulfotransferase 2A1 (SULT2A1) using HepaRG (AID 2283531); settings: mRNA level, 48 h; actives raise or lower the signal
# Outline: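 Cells were plated and cultured 48 h, switched to serum-free induction medium, then dosed in duplicate for 48 h (8 concentrations, max 100 uM). RNA was isolated and SULT2A1 expression measured by qRT-PCR; gain or loss of signal fitted relative to DMSO.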
# [4] = read-out: Transforming Growth Factor (TGFB1), TGFB1 (gene 7040); assay: LTEA_HepaRG_TGFB1: Life Technologies and Expression Analysis (LTEA) Assay for Transforming Growth Factor (TGFB1) Transporter using HepaRG (AID 2283533); settings: mRNA level, 48 h; actives raise or lower the signal
# Outline: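 Expression change of TGFB1 in human HepaRG cells is measured after a 48 h chemical exposure, up to 100 uM in 0.5% DMSO vehicle. Curves are fitted in both directions relative to the DMSO baseline.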
# TIMP1, TIMP1 (gene 7076) = assay: LTEA_HepaRG_TIMP1: Life Technologies and Expression Analysis (LTEA) Assay for TIMP1 using HepaRG (AID 2283534); settings: mRNA level, 48 h; actives raise or lower the signal
# Outline: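 We dosed human liver HepaRG cultures for 48 hours with up to 100 uM test chemical and measured TIMP1 expression by qRT-PCR. Activity in either direction is fitted relative to the 0.5% DMSO vehicle.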
# [5] = read-out: Tumor necrosis factor receptor 1 (TNFRSF1A), TNFRSF1A (gene 7132); assay: LTEA_HepaRG_TNFRSF1A: Life Technologies and Expression Analysis (LTEA) Assay for Tumor necrosis factor receptor 1 (TNFRSF1A) using HepaRG (AID 2283535); settings: mRNA level, 48 h; actives raise or lower the signal
# Outline: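 Expression of TNFRSF1A in human HepaRG liver cells was measured by qRT-PCR 48 h after chemical dosing (maximum 100 uM). Bidirectional curve fitting used 0.5% DMSO as baseline.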
# [6] = read-out: Thyroid Hormone Responsive (THRSP), THRSP (gene 7069); assay: LTEA_HepaRG_THRSP: Life Technologies and Expression Analysis (LTEA) Assay for Thyroid Hormone Responsive (THRSP) using HepaRG (AID 2283536); settings: mRNA level, 48 h; actives raise or lower the signal
# Outline: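 qRT-PCR read-out (Fluidigm TaqMan), housekeeping-normalized (ACTB/GAPDH/POLR2A). HepaRG, 48 h chemical exposure, 8-pt half-log series from 100 uM in 0.5% DMSO, duplicates. Bidirectional curve fit vs 0.5% DMSO baseline.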
# [7] = read-out: Cellular tumor antigen p53 (Homo sapiens) (UniProt P04637); assay: LTEA_HepaRG_TP53: Life Technologies and Expression Analysis (LTEA) Assay for Tumor Protein P53 (TP53) using HepaRG (AID 2283537); settings: mRNA level, 48 h; actives raise or lower the signal
# Outline: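 TP53 transcript measured by qRT-PCR, normalized to three housekeeping genes, after 48 h treatment of human HepaRG cultures with chemicals from 100 uM downward in half-log steps (0.5% DMSO vehicle, serum-free induction medium). Up- or down-regulation fitted against DMSO.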
# [8] = read-out: UDP glucuronosyltransferase (UGT1A1), UGT1A1 (gene 54658); assay: LTEA_HepaRG_UGT1A1: Life Technologies and Expression Analysis (LTEA) Assay for UDP glucuronosyltransferase (UGT1A1) using HepaRG (AID 2283538); settings: mRNA level, 48 h; actives raise or lower the signal
# Outline: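 mRNA induction or loss of UGT1A1, by TaqMan qRT-PCR, in duplicate HepaRG wells after 48 h exposure to half-log dilutions topping at 100 uM; DMSO (0.5%) served as baseline.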
# [9] = read-out: UDP glucuronosyltransferase (UGT1A6), UGT1A6 (gene 54578); assay: LTEA_HepaRG_UGT1A6: Life Technologies and Expression Analysis (LTEA) Assay for UDP glucuronosyltransferase (UGT1A6) using HepaRG (AID 2283539); settings: mRNA level, 48 h; actives raise or lower the signal
# Outline: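 Endpoint is UGT1A6 transcript induction or loss in a human liver cell line, quantified by TaqMan qRT-PCR 48 h after dosing. Concentrations ran from 100 uM downward in half-log steps in 0.5% DMSO; activity was fitted in both directions versus vehicle.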
# [10] = read-out: X-box binding protein 1 (XBP1), XBP1 (gene 7494); assay: LTEA_HepaRG_XBP1: Life Technologies and Expression Analysis (LTEA) Assay for X-box binding protein 1 (XBP1) using HepaRG (AID 2283540); settings: mRNA level, 48 h; actives raise or lower the signal
# Outline: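 Human HepaRG monolayers receive test chemical for 48 h across an eight-point half-log series starting at 100 uM. XBP1 mRNA gain or loss is scored against DMSO by qRT-PCR.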
# [11] = LTEA_HepaRG_LDH_cytotoxicity: Cytotoxicity Assessment in the Life Technologies and Expression Analysis (LTEA) Assay (AID 2283563; active = hit-call score of the fitted dose curve at least 0.9, where 1 is the maximum)
# Outline: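 Human HepaRG hepatic cells are treated with test chemicals for 48 h at up to 100 uM in 0.5% DMSO. Cytotoxicity is scored from medium LDH against the vehicle control.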
# [12] = TOX21_p53_BLA_p2_viability: Viability Assessment in the Tox21 HCT-116 p53 Agonism Beta-lactamase Assay, Phase 2 (AID 2283591; active = hit-call score of the fitted dose curve at least 0.9, where 1 is the maximum;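 note: compound exposure lasted 16 h at 37 °C; actives lower the ATP signal meaning cytotoxicity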)
# Outline: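 HCT116 p53-bla cells, 4000/well, dosed after 5 h plating (217-fold dilution of DMSO stocks) and incubated 16 h at 37C. Viability taken as cellular ATP by CellTiter-Glo luminescence after 30 min RT; signal loss marks cytotoxicity.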
# [13] = target: Cellular tumor antigen p53 (Homo sapiens) (UniProt P04637); assay: TOX21_p53_BLA_p2_ratio: Tox21 HCT-116 p53 Agonism Beta-lactamase Assay, Ratio, Phase 2 (AID 2283592; active = hit-call score of the fitted dose curve at least 0.9, where 1 is the maximum)
# Chain of Cellular tumor antigen p53 (Homo sapiens) (P04637 whole entry, looked up): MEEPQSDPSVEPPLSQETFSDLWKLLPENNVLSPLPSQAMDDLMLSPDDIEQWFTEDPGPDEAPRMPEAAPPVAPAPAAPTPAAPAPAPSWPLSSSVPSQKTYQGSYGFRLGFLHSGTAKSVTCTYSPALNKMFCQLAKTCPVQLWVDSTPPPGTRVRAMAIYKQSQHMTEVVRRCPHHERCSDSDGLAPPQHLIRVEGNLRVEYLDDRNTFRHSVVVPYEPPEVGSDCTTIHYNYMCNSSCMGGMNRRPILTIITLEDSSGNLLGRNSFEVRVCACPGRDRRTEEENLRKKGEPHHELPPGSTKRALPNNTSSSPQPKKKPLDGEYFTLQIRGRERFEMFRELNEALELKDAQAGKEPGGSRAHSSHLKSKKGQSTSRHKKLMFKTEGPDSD
# Outline: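 Cleaved-to-uncleaved substrate ratio (460 vs 530 nm) measured in HCT116 cells with an inducible beta-lactamase reporter linked to p53 activity. Compounds incubated 16 h at 37C before 2 h room-temperature CCF4-AM loading.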
# [14] = TOX21_p53_BLA_p3_viability: Viability Assessment in the Tox21 HCT-116 p53 Agonism Beta-lactamase Assay, Phase 3 (AID 2283593; active = hit-call score of the fitted dose curve at least 0.9, where 1 is the maximum;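 note: cells exposed to compound for 16 h before reading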)
# Outline: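 HCT116 cells, 4000/well, dosed 5 h after plating by pin transfer (217-fold dilution from DMSO stock) and incubated 16 h at 37C, 5% CO2. Viability read as ATP luminescence with CellTiter-Glo after 30 min at room temperature.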
# [15] = target: Cellular tumor antigen p53 (Homo sapiens) (UniProt P04637); assay: TOX21_p53_BLA_p5_ratio: Tox21 HCT-116 p53 Agonism Beta-lactamase Assay, Ratio, Phase 5 (AID 2283599; active = hit-call score of the fitted dose curve at least 0.9, where 1 is the maximum)
# Outline: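 HCT-116 p53-bla cells (4000/well) plated 5 h, dosed with compound (217-fold DMSO dilution) for 16 h at 37 C; CCF4-AM substrate 2 h at room temperature. Activity is the 460/530 nm emission ratio (405 nm excitation), fitted in gain-of-signal direction versus DMSO.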
# [16] = ATG_XTT_Cytotoxicity: Cytotoxicity Assessment in the Attagene TRANS-FACTORIAL HepG2 Assay (AID 2283584; active = hit-call score of the fitted dose curve at least 0.9, where 1 is the maximum)
# Outline: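 Transfect HepG2 with GAL4-UAS reporter units, dose compound, incubate 24 h, then measure viable cell number by XTT. Fit concentration response against DMSO baseline.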
# [17] = target: Cellular tumor antigen p53 (Homo sapiens) (UniProt P04637); assay: TOX21_p53_BLA_p3_ratio: Tox21 HCT-116 p53 Agonism Beta-lactamase Assay, Ratio, Phase 3 (AID 2283596; active = hit-call score of the fitted dose curve at least 0.9, where 1 is the maximum)
# Outline: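 Cells were seeded at 4000/well, rested 5 h at 37C, then dosed with DMSO compound solutions (217-fold dilution) for 16 h. CCF4-AM substrate was loaded for 2 h at room temperature, and the 460/530 nm emission ratio was fitted for gain of signal versus DMSO.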
# [18] = TOX21_p53_BLA_p4_viability: Viability Assessment in the Tox21 HCT-116 p53 Agonism Beta-lactamase Assay, Phase 4 (AID 2283597; active = hit-call score of the fitted dose curve at least 0.9, where 1 is the maximum;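 note: hits lower the luminescence signal meaning cytotoxicity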)
# Outline: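 Viability is taken as cellular ATP: after 16 h compound exposure of HCT116 cells and a 2 h room-temperature CCF4-AM substrate step, CellTiter-Glo reagent is added and luminescence is measured 30 min later.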
# Chain of Signal transducer and activator of transcription 3 (Homo sapiens) (P40763 whole entry, looked up): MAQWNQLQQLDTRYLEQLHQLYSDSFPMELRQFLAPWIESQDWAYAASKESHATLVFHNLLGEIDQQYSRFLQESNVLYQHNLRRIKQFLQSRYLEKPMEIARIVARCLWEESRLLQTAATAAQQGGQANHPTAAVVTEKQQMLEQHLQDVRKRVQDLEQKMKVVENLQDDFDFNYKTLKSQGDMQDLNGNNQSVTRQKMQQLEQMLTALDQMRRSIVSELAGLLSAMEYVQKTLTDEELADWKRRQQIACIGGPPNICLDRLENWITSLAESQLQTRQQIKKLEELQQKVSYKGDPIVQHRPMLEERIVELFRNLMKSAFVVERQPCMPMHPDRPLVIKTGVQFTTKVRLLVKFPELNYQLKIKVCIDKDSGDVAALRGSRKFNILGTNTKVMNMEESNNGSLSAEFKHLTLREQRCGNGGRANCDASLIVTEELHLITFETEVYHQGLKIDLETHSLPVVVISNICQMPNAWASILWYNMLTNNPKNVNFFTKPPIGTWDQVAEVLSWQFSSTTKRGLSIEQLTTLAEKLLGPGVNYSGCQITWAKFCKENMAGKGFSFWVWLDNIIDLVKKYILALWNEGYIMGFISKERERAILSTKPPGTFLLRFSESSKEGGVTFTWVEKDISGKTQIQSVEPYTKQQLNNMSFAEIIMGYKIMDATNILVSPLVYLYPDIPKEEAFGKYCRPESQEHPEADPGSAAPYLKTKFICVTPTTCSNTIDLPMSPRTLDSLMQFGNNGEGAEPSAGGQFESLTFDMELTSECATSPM
smiles,measurement,setting,value
C[Si]1(C)O[Si](C)(C)O[Si](C)(C)O[Si](C)(C)O1,outcome,[1],inactive
same,outcome,[2],inactive
same,outcome,[3],inactive
same,outcome,[4],inactive
same,outcome,"TIMP1, TIMP1 (gene 7076)",inactive
same,outcome,[5],inactive
same,outcome,[6],inactive
same,outcome,[7],inactive
same,outcome,[8],inactive
same,outcome,[9],inactive
same,outcome,[10],inactive
same,outcome,[11],inactive
same,outcome,[12],inactive
same,outcome,[13],inactive
same,outcome,[14],inactive
same,outcome,[15],inactive
Oc1ccc2ccccc2c1N=Nc1ccccc1,AC50,[1],16.2 µM (active)
same,AC50,[2],11.4 µM (active)
same,AC50,[3],4.89 µM (active)
same,AC50,"TIMP1, TIMP1 (gene 7076)",10.1 µM (active)
same,outcome,[5],inactive
same,AC50,[6],2.19 µM (active)
same,outcome,[7],inactive
same,AC50,[8],0.811 µM (active)
same,outcome,[9],inactive
same,AC50,[10],7.84 µM (active)
same,outcome,[16],inactive
same,outcome,[12],inactive
same,outcome,[13],inactive
same,outcome,[14],inactive
same,outcome,[17],inactive
same,outcome,[15],inactive
Cc1ccc(C)c(O)c1C,outcome,[1],inactive
same,outcome,[2],inactive
same,outcome,[3],inactive
same,outcome,[4],inactive
same,outcome,"TIMP1, TIMP1 (gene 7076)",inactive
same,outcome,[5],inactive
same,outcome,[6],inactive
same,outcome,[7],inactive
same,outcome,[8],inactive
same,outcome,[10],inactive
same,outcome,[11],inactive
same,outcome,[13],inactive
same,outcome,[14],inactive
same,outcome,[17],inactive
same,outcome,[18],inactive
same,outcome,[15],inactive
COc1cccc2c1C(=O)c1c(O)c3c(c(O)c1C2=O)C[C@@](O)(C(=O)CO)C[C@@H]3O[C@H]1C[C@H](N)[C@H](O)[C@H](C)O1,outcome,[16],inactive
same,outcome,[12],inactive
same,AC50,[13],98.2 nM (active) and 390 nM (active)
same,outcome,[14],inactive
same,AC50,[17],0.401 µM (active)
same,AC50,[15],238 nM (active) and 422 nM (active)
CCCCCCCCCCCCCCCC,outcome,[1],inactive
same,outcome,[2],inactive
same,outcome,[3],inactive
same,outcome,"TIMP1, TIMP1 (gene 7076)",inactive
same,outcome,[5],inactive
same,outcome,[6],inactive
same,outcome,[7],inactive
same,outcome,[8],inactive
same,outcome,[9],inactive
same,outcome,[10],inactive
same,outcome,[11],inactive
same,outcome,[12],inactive
same,outcome,[13],inactive
same,outcome,[14],inactive
same,outcome,[17],inactive
